Compound activity (PubChem)
Only some compounds are listed: those with a hit (about 2.1% of all), similar ones and a draw of the others.
BaF3 tox – parental Ba/F3 viability inhibition as JAK2V617F counter-screen; AID 1486; 220,000 compounds, 1.1% hits; CellTiter-Glo ATP luminescence; inhibition, % at 5.6 µM;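 active means inhibition above a per-campaign cutoff, the mean inhibition of all tested compounds plus 3 SD, cut at about 27% in these data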;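 further: 0% = DMSO wells and 100% = JAK Inhibitor I control wells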
Ba/F3 V617F tox – lowers viability of Ba/F3 cells expressing EpoR and JAK2V617F | ATP luminescence | inhibition, % at 5.6 µM | 220,000 compounds, 1.1% hits | AID 1446;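 active means inhibition above the campaign mean plus 3 SD over all tested compounds, cut at about 24% in these data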;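 further: cytokine-independent growth of Ba/F3 cells driven by EpoR plus mutant JAK2; 0% = DMSO-treated cells and 100% = JAK inhibitor I control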
KLF5 inh – inhibitors of KLF5 expression | DLD-1 KLF5 promoter-luciferase reporter, luminescence | inhibition, % at 5 µM | 290,000 compounds, 0.23% hits | AID 1700;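 active means inhibition above a per-plate limit of that plate's mean compound inhibition plus 3 SD, cut at about 60% in these data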;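 further: 0% = DMSO wells and 100% = LY294002 at 200 µM; higher means less KLF5 promoter-driven luciferase light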
IEC-6 cytotox – counter-screen for KLF5 inhibitors: cytotoxicity in IEC-6 cells; inhibition, % at 5 µM; IEC-6 cytotoxicity, luminescence viability; 290,000 compounds, 0.78% hits; in the data active means inhibition above about 22%;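 further: 0% = plate median of test compound wells and 100% = cytotoxic reference compound wells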
aSyn 5UTR inh – 5' untranslated region of α-synuclein, MLPCN primary screen | alpha-synuclein 5'UTR reporter, inhibitor activity | inhibition, % (tested at 7.5 µM) | 300,000 compounds, 0.82% hits; in the data active means inhibition above about 60%;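 further: H4 neuroglioblastoma cells stably carrying SNCA 5'UTR luciferase fusion; 0% = DMSO wells and 100% = positive control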
APP 5UTR inh – APP translation inhibition. 190,000 compounds, 0.82% hits. SH-SY5Y APP 5'UTR-luciferase reporter, luminescence. inhibition, % at 2 µM;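 active means inhibition above a set limit, derived from the sample mean plus 3 SD, cut at about 45% in these data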
BaF3 parental 2 – parental Ba/F3 viability inhibition for JAK2V617F counter-screen | shares compounds with Ba/F3 V617F tox | CellTiter-Glo luminescence; cells kept alive by added IL-3 | inhibition, % at 5.6 µM | 580 compounds, 31% hits;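 active means cell growth inhibition above the hit limit set in the earlier mutant JAK2 cell screen, cut at about 27% in these data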;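 further: plate controls were DMSO-treated cells for no effect and JAK Inhibitor I control wells for full effect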
JAK2V617F conf – Ba/F3 EpoR-JAK2V617F viability loss, confirmation | shares compounds with Ba/F3 V617F tox | CellTiter-Glo luminescence | inhibition, % at 5.6 µM | 580 compounds, 66% hits;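 active means mean inhibition above the hit cutoff derived in the earlier primary screen, cut at about 25% in these data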;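 further: 0% = DMSO-treated cells and 100% = JAK inhibitor I control wells; higher means lower luminescence from reduced cell ATP and viability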
Active calls of the source: *; · = no result given.

SMILES	BaF3 tox	Ba/F3 V617F tox	KLF5 inh	IEC-6 cytotox	aSyn 5UTR inh	APP 5UTR inh	others
COc1ccccc1NS(=O)(=O)c1cccc(-n2c(O)c(C=Nc3ccccc3C(=O)O)c3ccccc3c2=O)c1	8	24*	6	8	-66	·	BaF3 parental 2=8;JAK2V617F conf=32*
COc1ccc(-c2cc(=O)c3ccccc3[nH]2)cc1	2	-1	7	1	-79	-12
Cc1ccc(-c2cc3cccc[n+]3cc2-c2ccc(C)cc2)cc1	79*	96*	15	28*	51	6
CCOC(=O)Nc1ccc2c(c1)N(C(=O)CCN(CC)CC)c1ccccc1CC2	·	·	-21	5	6	·
CCCOc1ccc2ccccc2c1/C=N/n1c(C)nnc1-n1nc(C)cc1C	26	24*	-9	12	35	9	BaF3 parental 2=55*;JAK2V617F conf=66*
CCOc1cc(CNCc2cccnc2)ccc1OCC(=O)NC(C)(C)C	3	0	-22	-6	2	12
Cc1ccc(C(=O)C[n+]2cccc3cc(C)ccc32)cc1	70*	5	-11	2	1	10
O=C(c1nnsc1S(=O)(=O)c1ccc(Cl)cc1)N1CCOCC1	3	76*	29	19	-34	38	BaF3 parental 2=45*;JAK2V617F conf=75*
COc1cc(N2C(=O)C=CC2=O)c(OC)cc1Cl	2	32*	-3	16	7	·	BaF3 parental 2=-2;JAK2V617F conf=23
CCOc1ccc2nc(SCC(=O)NC(=O)C(C)C)sc2c1	15	51*	-44	-1	-26	7	BaF3 parental 2=-3;JAK2V617F conf=-3
CCOC(=O)Oc1ccc(/C=C2\N=C(C)OC2=O)cc1	·	·	-52	-11	-9	·
COc1cccc(C2(O)CCN(C(=O)c3cccs3)CC2)c1	0	55*	-26	-4	20	6	BaF3 parental 2=-1;JAK2V617F conf=-2
O=C(Cc1ccc(Br)cc1)N/N=C/c1cccnc1	·	·	-31	-6	-1	·
CN(CCCC(=O)Nc1ccc(OC(F)F)cc1)S(=O)(=O)c1ccc(F)cc1	·	·	-4	7	18	·
Nn1cnnc1N/N=C/c1ccc(F)cc1	·	·	-18	-4	-2	·
Oc1ccc(/C=N/Nc2nccnc2Cl)c(O)c1	8	32*	-13	-3	88*	·	BaF3 parental 2=71*;JAK2V617F conf=91*
O=C1c2ccccc2C(=O)C1c1ccc2ccccc2n1	6	0	-20	1	94*	-129
COc1ccc(Oc2nc(SC)nc3ccsc23)cc1	-1	-6	4	5	7	10
O=C(NNC(=S)NC1CCCCC1)c1sc2ccccc2c1Cl	-1	-5	-6	-3	-6	-15
COC(=O)c1ccc(NC(=O)CN2CCN(CCO)CC2)cc1	·	·	-32	-6	2	·
Cn1cccc1C(=O)OCc1ccc(C(C)(C)C)cc1	·	·	-99	-1	-141	·
Cn1nnc(NC(=S)NC(=O)c2cccc3ccccc23)n1	·	·	-30	1	6	·
COc1cccc(C(=O)COc2cccc(NC(=O)c3cccc([N+](=O)[O-])c3)c2)c1	10	42*	1	3	·	-4	BaF3 parental 2=-3;JAK2V617F conf=-10
Cc1ccc(-c2nc(Nc3ccc(O)cc3)c3ccccc3n2)cc1	·	·	-30	5	-29	·
CSCc1cc(N(C)C)nc(SCc2ccc(Cl)c(Cl)c2)n1	1	42*	26	-2	36	-8	BaF3 parental 2=-3;JAK2V617F conf=1
SMILES	BaF3 tox	Ba/F3 V617F tox	KLF5 inh	IEC-6 cytotox	aSyn 5UTR inh	APP 5UTR inh	others
N#Cc1c(NC(=O)c2ccccc2)sc2c1CCC2	28*	37*	-148	14	-288	-109
COc1cccc(C(=S)N2CCOCC2)c1OS(=O)(=O)c1ccc(Cl)cc1	·	·	-38	-6	-4	·
O=c1[nH]c(CSc2nc(-c3ccc(F)cc3)cs2)nc2ccccc12	2	-2	-9	2	-3	9
Cc1cc(C(=O)N/N=C/c2ccco2)c2ccccc2n1	7	4	-2	4	1	-8
Cc1ccc(/C=C2\SC(=S)N(CCC(=O)N3CCOCC3)C2=O)cc1	·	·	-14	-4	-64	·
CCc1nnc(NC(=O)c2ccncc2)s1	5	3	-12	5	-6	8
COCc1cc(=O)[nH]c(SCC(=O)Nc2ccccc2)n1	-4	95*	14	-11	-1	-11	BaF3 parental 2=-4;JAK2V617F conf=-2
Cc1ccc(C=Nc2ccccc2C(N)=O)cc1	22	42*	13	16	-109	17	BaF3 parental 2=37*;JAK2V617F conf=78*
O=C(CCl)N=c1sccn1Cc1ccc(Cl)cc1Cl	-10	101*	-23	99*	-6	8	BaF3 parental 2=21;JAK2V617F conf=99*
S=c1[nH]nc(COc2ccc(Cl)cc2Cl)n1-c1ccccc1	·	·	-4	3	8	·
Cc1nc([N+](=O)[O-])c(Br)n1CC(=O)c1ccc2ccccc2c1	6	44*	-3	3	-24	-2	BaF3 parental 2=-3;JAK2V617F conf=77*
CCn1c2ccccc2c2nnc(SCC(=O)Nc3c(C)n(C)n(-c4ccccc4)c3=O)nc21	2	0	-6	6	13	-26
CCOC(=O)C(C)Oc1cccc2c(=O)n(CC(=O)NCc3ccc(F)cc3)ccc12 (configuration not stated)	22	29*	34	10	68*	·	BaF3 parental 2=62*;JAK2V617F conf=97*
CN1CCN(C(c2ccc(Br)cc2)c2cc(Cl)c3cccnc3c2O)CC1 (configuration not stated)	·	·	30	8	67*	·
Cc1ccc(N(C(=O)c2snc(C(N)=O)c2N)C(C(=O)NCCC(C)C)c2ccco2)cc1 (configuration not stated)	12	2	-26	-5	19	1
Cc1cccc(Nc2nc(NCc3ccco3)c3ccccc3n2)c1	13	33*	-8	1	-9	18	BaF3 parental 2=49*;JAK2V617F conf=52*
O=C(CCl)N=c1sccn1Cc1ccccc1Cl	11	99*	-8	100*	-11	·	BaF3 parental 2=10;JAK2V617F conf=99*
